# Structures can show the parent of a compound that is named as a salt.
# Columns and labels:
# Assay in all cases: Euclidean distance of Cell Painting phenotypic profile (signed KS, 77 features) to DMSO centroid (dimensionless distance); 5 or 10 uM (library dependent); higher = stronger phenotypic change vs DMSO (phenoactivity)
# Details in all cases: 48 h
# 786-O = tested on: 786-O
# Method in brief: (§1)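 Phenoactivity is defined as the Euclidean distance from a compound profile to the median vehicle profile. Each profile comprised 77 Harmony features, scored as signed Kolmogorov-Smirnov statistics versus same-plate vehicle wells, then plate-position corrected, correlation-weighted and replicate-averaged at the top dose. Five cancer lines and one healthy fibroblast line were exposed to library compounds for 48 h at 10 or 5 uM (0.1% DMSO final).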
# A549 = tested on: A549
# Method in brief: as §1
# DU145 = tested on: DU145
# Method in brief: as §1
# FB = tested on: FB
# Method in brief: as §1
# HEPG2 = tested on: HEPG2
# Method in brief: as §1
# OVCAR4 = tested on: OVCAR4
# Method in brief: as §1
Structure (SMILES),Euclidean distance (786-O),Euclidean distance (A549),Euclidean distance (DU145),Euclidean distance (FB),Euclidean distance (HEPG2),Euclidean distance (OVCAR4)
C[C@H]1c2cccc(O)c2C(=O)C2=C(O)[C@]3(O)C(=O)C(C(N)=O)=C(O)[C@@H](N(C)C)[C@@H]3[C@@H](O)[C@@H]21 [Doxycycline],1.5,1.3,0.845,0.954,0.564,1.67
COc1cc(OC)c2c(=O)[nH]c(-c3cc(C)c(OCCO)c(C)c3)nc2c1 [Apabetalone (RVX-208)],1.25,0.468,1.25,0.996,0.48,0.642
COCC(=O)Nc1cc(Sc2ccccc2)ccc1N=C(NC(=O)OC)NC(=O)OC [Febantel],0.969,0.892,0.944,1.06,1.09,1.15
Cc1ccc(C(=O)Nc2ccc(Oc3cc4cnn(C)c4cc3-c3cn[nH]c3)c(F)c2)c(=O)n1-c1ccc(F)cc1,1.83,1.59,1.22,3.01,2.28,1.67
CCCN1CCCC[C@H]1C(=O)Nc1c(C)cccc1C [Ropivacaine HCl],0.76,0.477,0.895,0.646,0.469,1.39
c1cc(CN2CCCNCCNCCCNCC2)ccc1CN1CCCNCCNCCCNCC1 [Plerixafor (AMD3100)],0.664,1.12,0.673,0.848,0.976,1.03
CO[C@@H]1[C@@H](O[C@@H]2O[C@H](C)[C@@H](O[C@H]3C[C@@](C)(O)[C@@H](O)[C@H](C)O3)[C@H](N(C)C)[C@H]2O)[C@@H](CC=O)C[C@@H](C)[C@@H](O[C@H]2CC[C@H](N(C)C)[C@@H](C)O2)/C=C/C=C/C[C@@H](C)OC(=O)C[C@H]1OC(C)=O [Acetylspiramycin (ASPM)],0.993,1.5,2.15,1.66,1.45,1.73
CO[C@@H]1[C@@H](O[C@@H]2O[C@H](C)[C@@H](O[C@H]3C[C@@](C)(O)[C@@H](OC(=O)CC(C)C)[C@H](C)O3)[C@H](N(C)C)[C@H]2O)[C@@H](CC=O)C[C@@H](C)[C@@H](O)/C=C/C=C/C[C@@H](C)OC(=O)C[C@H]1OC(C)=O [Josamycin],1.22,1.07,0.712,1.59,1.01,1.06
C[C@@]1(C(=O)Nc2ccc(F)nc2)CCCN1c1nc(Nc2cc(C3CC3)n[nH]2)c2cccn2n1,2.52,3.2,3.3,3.23,2.63,3.61
CC1=C(C(=O)OCCN(Cc2ccccc2)c2ccccc2)C(c2cccc([N+](=O)[O-])c2)C(P2(=O)OCC(C)(C)CO2)=C(C)N1 (configuration not stated) [Efonidipine],1.73,1.93,1.02,0.739,0.968,0.999
CC(C)N(CCCNC(=O)Nc1ccc(C(C)(C)C)cc1)C[C@H]1O[C@@H](n2ccc3c(N)ncnc32)[C@H](O)[C@@H]1O,1.04,0.769,0.92,1.18,0.5,0.755
COc1ccc2[nH]c([S@@+]([O-])Cc3ncc(C)c(OC)c3C)nc2c1 [Esomeprazole Sodium],1.75,1.36,1.05,0.915,1.26,1.34
